# Source: PubChem BioAssay (NCATS)
# Unmarked numbers belong to inactive results. Results filed as inconclusive are left out. Entries that show only a call come without a potency. Some compounds were tested as several samples or in several runs, with calls that do not always agree. Active and inactive are the calls of the source. Unless noted, calls come from the whole dose curve; as a rule, active = well fitted curve in the direction sought with a large enough effect; inconclusive = small, poorly fitted or top-dose-only effect, or another doubt; inactive = no such curve, though single readings can be large; an effect the other way counts as inactive or inconclusive.
# Legend:
# [1] = qHTS Assay for Identification of Small Molecule Antagonists for NFkB Signaling Pathway (AID 895; active = well fitted inhibition curve with a large enough effect in the signal ratio, with a control signal flat, not every such curve was filed as active; the % refers to the signal ratio; note: potency is the fitted concentration of half-maximal effect)
# How it was run: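 ME-180 NFkB-bla cells (beta-lactamase under NFkB response element), plated overnight, treated with compound then 10 pM TNF alpha (about EC50) for 5 hrs at 37 C. LiveBLAzer FRET read at 460/530 nm emission, 405 nm excitation.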
# [2] = qHTS Assay for Identification of Small Molecule Agonists for Thrombopoietin (TPO) Signaling Pathway (AID 917)
# How it was run: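 Activators of TPO signaling were sought in murine Ba/F3 cells transfected with the human receptor, using a luciferase gene driven by the Glycoprotein IIb promoter; 24-hr compound exposure at 37 C alongside 26 pM TPO, in IL-3-free medium.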
# [3] = biological target: Muscarinic acetylcholine receptor M1 (Rattus norvegicus) (UniProt P08482); experiment: qHTS Assay for Antagonists of Acetylcholine Muscarinic M1 Receptor: Measurement of IP-One Response (AID 944); note: nearly all actives have a fitted effect of over 75% in size; note: potency is the fitted concentration of half-maximal effect
# How it was run: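 CHO cells stably expressing rat M1, pretreated 10 min with compound, then stimulated 30 min with carbachol at EC80 (200 nM) in LiCl-containing buffer pH 7.4; IP1 accumulation read by HTRF competition (665/620 nm).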
# [4] = biological target: Cytochrome P450 2C19 (Homo sapiens) (UniProt P33261); experiment: qHTS Assay for Inhibitors and Substrates of Cytochrome P450 2C19 (AID 899); note: nearly all actives have a fitted effect of over 60% in size; note: potency is the fitted concentration of half-maximal effect
# How it was run: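 5 nM human CYP2C19 with 10uM Luciferin-H EGE (at KM) in 50mM KPO4, compound preincubated 10 min at 37C, then NADPH regeneration for 60 min at 37C. Luciferin read by luminescence after detection reagent; normalized to 57uM ketoconazole as full inhibition.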
# [5] = qHTS Assay for Identification of Small Molecule Agonists for Hypoxia Response Element Signaling Pathway (AID 914; active = well fitted activation curve with a large enough effect in the signal ratio, with a control signal flat, not every such curve was filed as active; the % refers to the signal ratio); settings: ME-180 HRE-bla reporter, beta-lactamase ratio, CoCl2, 17 h; stronger effect = higher value
# How it was run: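 ME-180 cells carrying an HRE-driven beta-lactamase reporter were treated with compounds in a titration series plus an EC50 level of CoCl2 for 17 h at 37 degrees Celsius; CCF4 readout as the 460nm/530nm ratio gave AC50 values.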
# [6] = Confirmation and Secondary Assay for Modulators of Hemoglobin Beta Chain Splicing at IVS2 654 locus (AID 910);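 note: HeLa cells stably carrying EGFP split by mutant beta-globin IVS2-654 intron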
# How it was run: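 HeLa cells stably expressing EGFP interrupted by β-globin IVS2-654 intron, seeded overnight in Opti-MEM/2% FCS, then treated 2 days at 37 °C. Restored splicing read as total peak GFP intensity per well by laser scanning cytometry (488 nm excitation, 500–520 nm emission); 500 nM antisense PNA as control.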
# [7] = Confirmation and Secondary Assay for Modulators of Hemoglobin Beta Chain Splicing at IVS2 705 locus (AID 930);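 note: HeLa cells stably expressing the EGFP-705 splicing reporter; series mostly up to about 46 µM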
# How it was run: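 HeLa cells stably carrying EGFP interrupted by mutant beta-globin IVS2-705 intron (CMV-driven) were seeded at 500 cells/well, treated next day with compound for 2 days at 37C; corrected splicing restores EGFP, read as total peak GFP intensity per well.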
# [8] = Cell Viability - LYMP2-001 (AID 921);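 note: cells exposed to compound for 24 h at 37 °C; nearly all actives have a fitted effect of over 70% in size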; note: potency is the fitted concentration of half-maximal effect
# How it was run: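 CellTiter-Glo luminescence (intracellular ATP) after 24 hr compound exposure at 37 C, 2500 lymphoblastoid cells/well in complete medium. AC50 fitted with standard Hill equation; tetraoctylammonium bromide positive control.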
# [9] = biological target: Muscarinic acetylcholine receptor M1 (Rattus norvegicus) (UniProt P08482); experiment: qHTS Assay for Antagonists of Acetylcholine Muscarinic M1 Receptor: Kinetic Measurement of Intracellular Calcium Response (AID 943); note: nearly all actives have a fitted effect of over 75% in size; note: potency is the fitted concentration of half-maximal effect
# How it was run: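 CHO cells expressing rat M1 receptor, Fluo-4 loaded, preincubated 10 min with compound, then stimulated with EC80 carbachol (100 nM final). Kinetic calcium fluorescence over 4 min; response taken as peak over basal signal.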
# [10] = qHTS Assay for Identification of Small Molecule Antagonists for Thrombopoietin (TPO) Signaling Pathway (AID 918); settings: TPO-dependent cell signaling reporter, antagonist mode; note: potency is the fitted concentration of half-maximal effect; nearly all actives have a fitted effect of over 60% in size
# Procedure: NIH Molecular Libraries Screening Centers Network [MLSCN]
# NIH Chemical Genomics Center [NCGC]
# The thrombopoietin (TPO) signaling pathway was assayed in murine Ba/F3 cells stably transfected with the human TPO receptor and a luciferase reporter gene controlled by the Glycoprotein IIb promoter (provided by Axxam). BaF3 cells are an IL-3-dependent pro B cell line that upon TPO stimulation, undergo cell division and induce the megakaryocyte marker, Glycoprotein IIb. The assay was screened at the EC50 of TPO (26 pM) to identify inhibitors of the pathway.
# NCGC Assay Protocol Summary:
# Cells were maintained at 37 C and 5% CO2in RPMI with 10% fetal bovine serum, 0.5 ng/mL murine IL-3, 100U/ml penicillin and 100 ug/ml streptomycin. Prior to plating, cells were incubated overnight in medium without IL-3. Cells were plated at 250 cells/5uL/well into white solid 1536-well plates, 23 nL of compounds were delivered by a pin tool, and 1 uL of TPO (26 pM final concentration in IL-3 deficient medium) was added. Following 24 hrs of incubation at 37 C and 5% CO2, 4 uL of Steadylite detector mix (PerkinElmer) was added, the plates incubated at room temperature for 10 min and luminescence was measured for 10 s and 2X binning by a ViewLux detector (Perkin Elmer).
# Cytochrome P450 2C19 (Homo sapiens), sequence (P33261 whole entry, looked up): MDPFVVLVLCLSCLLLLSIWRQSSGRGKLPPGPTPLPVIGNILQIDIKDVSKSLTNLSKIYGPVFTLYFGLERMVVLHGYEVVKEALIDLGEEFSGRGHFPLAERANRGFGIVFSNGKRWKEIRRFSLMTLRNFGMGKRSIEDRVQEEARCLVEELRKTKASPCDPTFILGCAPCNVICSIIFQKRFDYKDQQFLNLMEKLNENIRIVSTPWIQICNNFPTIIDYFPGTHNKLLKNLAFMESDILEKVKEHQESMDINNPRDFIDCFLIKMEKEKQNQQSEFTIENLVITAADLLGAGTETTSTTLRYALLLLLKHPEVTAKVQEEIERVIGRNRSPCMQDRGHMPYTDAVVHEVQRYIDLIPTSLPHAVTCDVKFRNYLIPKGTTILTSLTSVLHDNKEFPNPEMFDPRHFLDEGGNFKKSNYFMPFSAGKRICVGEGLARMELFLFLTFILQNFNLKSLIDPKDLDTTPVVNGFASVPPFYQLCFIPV
# Muscarinic acetylcholine receptor M1 (Rattus norvegicus), sequence (P08482 whole entry, looked up): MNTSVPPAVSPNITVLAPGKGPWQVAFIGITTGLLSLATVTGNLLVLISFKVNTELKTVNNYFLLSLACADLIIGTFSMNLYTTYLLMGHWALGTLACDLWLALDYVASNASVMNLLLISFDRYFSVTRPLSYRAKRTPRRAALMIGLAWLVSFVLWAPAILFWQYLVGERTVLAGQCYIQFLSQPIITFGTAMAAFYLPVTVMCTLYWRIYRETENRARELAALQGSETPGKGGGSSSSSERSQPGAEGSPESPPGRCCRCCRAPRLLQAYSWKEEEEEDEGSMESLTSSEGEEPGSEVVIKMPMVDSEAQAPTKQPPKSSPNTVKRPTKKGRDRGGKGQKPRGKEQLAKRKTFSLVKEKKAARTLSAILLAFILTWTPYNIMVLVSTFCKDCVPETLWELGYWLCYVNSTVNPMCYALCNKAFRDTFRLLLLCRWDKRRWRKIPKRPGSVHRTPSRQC
structure (smiles),measurement,setting,value
CCCN1CCC[C@@H]2Cc3nc(N)ncc3C[C@H]21,Potency,[1],inactive
same,outcome,[2],inactive
same,Potency,[3],inactive
c1ccc(C2CC2)c(OCC2=NCCN2)c1,Potency,[4],inactive
same,activation,[5],8.99%
same,Potency,[3],10 µM (active)
O=[N+]([O-])c1cc([As](=O)(O)O)ccc1O,Potency,[4],inactive
same,outcome,[6],inactive
same,outcome,[7],inactive
N[C@@H]1C[C@H]1c1ccccc1,Potency,[1],inactive
same,outcome,[2],inactive
same,Potency,[3],inactive
Cc1ncc(CNC(=O)N(CCCl)N=O)c(N)n1,outcome,[6],inactive
same,outcome,[2],inactive
same,outcome,[7],inactive
same,Potency,[3],inactive
CCCC(C)(COC(N)=O)COC(=O)NC(C)C (stereo not given),outcome,[6],inactive
same,activation,[5],-37.8%
same,outcome,[2],inactive
same,Potency,[8],inactive
same,outcome,[7],inactive
same,Potency,[3],inactive
O=c1[nH]c2ccccc2n1CCCN1CCC(n2c(=O)[nH]c3cc(Cl)ccc32)CC1,outcome,[6],inactive
same,outcome,[2],inactive
same,outcome,[7],inactive
same,Potency,[3],14.1 µM (active)
Nc1ccncc1,outcome,[6],inactive
same,outcome,[2],inactive
same,outcome,[7],inactive
same,Potency,[9],inactive
same,Potency,[3],inactive
NCC(O)c1ccc(O)cc1 (stereo not given),outcome,[6],inactive
same,Potency,[8],inactive
same,outcome,[7],inactive
CCCN(CCC)CCc1cccc2c1CC(=O)N2,Potency,[4],inactive
COc1ccccc1N1CCNCC1,Potency,[4],inactive
same,outcome,[6],inactive
same,outcome,[2],inactive
same,outcome,[7],inactive
same,Potency,[9],inactive
same,Potency,[3],inactive
Cc1ccc(S(=O)(=O)N[C@@H](CCCCN)C(=O)CCl)cc1,Potency,[1],11.2 µM (active)
same,outcome,[2],inactive
same,Potency,[9],inactive
N#CC(C#N)=Cc1ccc(O)c(O)c1,Potency,[4],inactive
NCC1(CC(=O)O)CCCCC1,Potency,[4],inactive
same,outcome,[2],inactive
NCC(CC(=O)O)c1ccc(Cl)cc1 (stereo not given),Potency,[1],5.62 µM (active)
same,outcome,[6],inactive
same,outcome,[2],inactive
same,outcome,[7],inactive
Oc1cccc2cccnc12,outcome,[6],inactive
same,Potency,[8],6.31 µM (active)
same,outcome,[7],inactive
NN=C(N)N,outcome,[6],inactive
same,outcome,[2],inactive
same,outcome,[7],inactive
same,Potency,[9],inactive
same,Potency,[3],inactive
COc1ccc(Cc2nccc3cc(OC)c(OC)cc23)cc1OC,Potency,[4],5.01 µM (active)
same,outcome,[6],inactive
same,Potency,[10],12.6 µM (active)
same,outcome,[7],inactive
CC(C)C(=O)Nc1ccc([N+](=O)[O-])c(C(F)(F)F)c1,Potency,[4],inactive
CCOC(=O)c1ncn2c1CN(C)C(=O)c1cc(F)ccc1-2,Potency,[4],1.58 µM (active)
Cc1cccc(C)c1NC1=NCCCS1,outcome,[6],inactive
same,outcome,[2],inactive
same,outcome,[7],inactive
C=C(C)[C@H]1Cc2c(ccc3c2O[C@@H]2COc4cc(OC)c(OC)cc4[C@@H]2C3=O)O1,Potency,[4],1 µM (active)
CN1C[C@H](CNC(=O)OCc2ccccc2)C[C@@H]2c3cccc4c3c(cn4C)C[C@H]21,Potency,[1],inactive
same,Potency,[10],10 µM (active)
same,Potency,[3],15.8 µM (active)
CCCN1CCC[C@@H]2Cc3[nH]ncc3C[C@H]21,Potency,[1],inactive
same,outcome,[2],inactive
same,Potency,[9],inactive
same,Potency,[3],inactive
O=c1[nH]c2ccccc2n1C1CCN(CCCC(c2ccc(F)cc2)c2ccc(F)cc2)CC1,outcome,[6],inactive
same,Potency,[10],10 µM (active)
same,outcome,[7],inactive
O=c1c(O)c(-c2ccc(O)c(O)c2)oc2cc(O)cc(O)c12,Potency,[1],5.62 µM (active)
same,Potency,[9],inactive
CC(=O)[C@H]1CC[C@H]2[C@@H]3CC[C@H]4C[C@H](O)CC[C@]4(C)[C@H]3C(=O)C[C@]12C,outcome,[2],inactive
CC[N+]1(C)CCCC(OC(=O)C(O)(c2ccccc2)c2ccccc2)C1 (stereo not given),outcome,[6],inactive
same,outcome,[7],inactive
Clc1ccc(COC(Cn2ccnc2)c2ccc(Cl)cc2Cl)cc1 (stereo not given),outcome,[6],inactive
same,outcome,[7],inactive
CNCC(O)c1ccc(O)cc1 (stereo not given),Potency,[8],inactive
same,Potency,[3],inactive
CCC(COC(=O)c1cc(OC)c(OC)c(OC)c1)(c1ccccc1)N(C)C (stereo not given),outcome,[6],inactive
same,outcome,[7],inactive
CC(C)=CC1C(C(=O)OCc2cccc(Oc3ccccc3)c2)C1(C)C (stereo not given),outcome,[6],inactive
same,outcome,[7],inactive
c1ccc2c(c1)Nc1ccccc1S2,Potency,[8],inactive
NCCc1cc(O)c(O)cc1O,outcome,[6],inactive
same,outcome,[7],inactive
Cc1nc2n(c(=O)c1CCN1CCC(c3noc4cc(F)ccc34)CC1)CCCC2,Potency,[3],12.6 µM (active)
Oc1ccc(Cl)cc1Cc1ccccc1,Potency,[8],inactive
CC(C)=CCOc1c2occc2cc2ccc(=O)oc12,outcome,[6],inactive
same,outcome,[7],inactive
CC(C)CC(N(C)C)C1(c2ccc(Cl)cc2)CCC1 (stereo not given),outcome,[6],inactive
same,outcome,[7],inactive
Cc1ccc(-c2nc3ccc(C)cn3c2CC(=O)N(C)C)cc1,outcome,[6],inactive
same,outcome,[7],inactive
Oc1ccccc1-c1ccccc1,Potency,[8],inactive
CC(C)(C)NCC(O)c1cc(Cl)c(N)c(Cl)c1 (stereo not given),outcome,[6],inactive
same,outcome,[7],inactive
CCn1cc(C(=O)O)c(=O)c2ccc(C)nc21,outcome,[2],inactive
same,Potency,[9],inactive
same,Potency,[3],inactive
CCOP(=S)(OCC)Oc1cc(C)nc(C(C)C)n1,Potency,[8],inactive
Clc1cccc(N2CCNCC2)c1,outcome,[2],inactive
COc1ccc(C(CN(C)C)C2(O)CCCCC2)cc1 (stereo not given),outcome,[6],inactive
same,outcome,[7],inactive
CC(CCc1ccccc1)NC(C)C(O)c1ccc(O)cc1 (stereo not given),outcome,[6],inactive
same,outcome,[7],inactive
Fc1ccc(C(OCCN2CCN(CCCc3ccccc3)CC2)c2ccc(F)cc2)cc1,Potency,[10],10 µM (active)
same,Potency,[9],1.58 µM (active)
same,Potency,[3],7.94 µM (active)
N[C@@H](Cc1ccc(N(CCCl)CCCl)cc1)C(=O)O,Potency,[8],39.8 µM (active)
CCC1(C2=NCCN2)Cc2ccccc2O1 (stereo not given),outcome,[6],inactive
same,outcome,[7],inactive
CC(=O)Nc1cc([As](=O)(O)O)ccc1O,outcome,[6],inactive
same,outcome,[7],inactive
OCCOc1ccccc1,Potency,[8],inactive
O=P1(NCCCl)OCCCN1CCCl (stereo not given),activation,[5],-2.35%
